Bioassay records deposited in PubChem BioAssay by National Center for Advancing Translational Sciences (NCATS).
Only some compounds are listed: those with a hit (about 6.1% of all), similar ones and a draw of the others.
D3 ag – D3 dopamine receptor (human) agonism. AID 652048. P35462. max activation, %. D3R DiscoveRx beta-arrestin cells, luminescence, 90 min. actives 0.58% (n = 410,000); in the data active means max activation above about 30%
Target sequence (P35462 whole entry, looked up): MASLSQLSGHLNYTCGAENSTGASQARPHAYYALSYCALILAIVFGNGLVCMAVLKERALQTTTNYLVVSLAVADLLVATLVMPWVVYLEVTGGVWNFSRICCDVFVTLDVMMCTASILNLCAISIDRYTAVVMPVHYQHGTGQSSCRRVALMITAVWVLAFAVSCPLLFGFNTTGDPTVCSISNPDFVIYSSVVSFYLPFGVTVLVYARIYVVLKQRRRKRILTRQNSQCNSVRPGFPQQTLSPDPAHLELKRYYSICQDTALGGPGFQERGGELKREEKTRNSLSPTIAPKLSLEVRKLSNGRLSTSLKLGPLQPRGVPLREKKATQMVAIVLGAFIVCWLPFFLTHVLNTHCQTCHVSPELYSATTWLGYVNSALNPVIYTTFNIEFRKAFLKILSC
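Agonist mode: compounds and dopamine controls were applied to plated cells for 90 min at 37 degrees C after an overnight attachment at 1500 cells/well. Luminescent read-out followed 30 - 60 minutes at room temperature with DiscoveRx detection reagent.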
DRD3 antagonist – D3 dopamine receptor (human) antagonism; actives 2.5% (n = 360,000); D3R cells, DiscoveRx beta-arrestin luminescence, antagonist mode; active compounds read low; max response, negative = inhibition, %; AID 652054; in the data active means max response below about -50%; inconclusive means no clear call, values can overlap the other calls
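Cells plated overnight at 1500 cells/well, then exposed to library compounds with dopamine controls for 90 minutes at 37 degrees C. DiscoveRx reagent added for 30–60 minutes at room temperature; luminescence read, quantitative HTS format.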
D1 antag – antagonists of human D1 dopamine receptor. P21728. AID 504652. actives 3.2% (n = 360,000). activity change, negative = inhibition, % at 10 µM. HEK293 TREx D1 cells, calcium flux, dopamine EC80; active compounds read low; in the data active means activity change below about -30%
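Tetracycline-induced HEK293 T-REx cells with force-coupled D1 receptor were loaded with a no-wash calcium dye. Compound was added after a 10 s baseline and read kinetically for 180 s; EC80 dopamine was then added and calcium flux followed another 180 s.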
D1 agonist – agonists of human D1 dopamine receptor; P21728; activation, % at 2 µM; actives 1% (n = 360,000); HEK293 T-REx D1 cells, calcium flux, agonist mode; AID 504660; in the data active means activation above about 30%
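Tetracycline-induced HEK293 TREx D1 cells, force-coupled to calcium signalling, were dye-loaded with a no-wash calcium kit. Compound was pin-added after a 10 s baseline. Fluorescence was read kinetically at 1 cycle/s for 180 s, with calcium rises flagged as agonism.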
D1 potentiator – potentiators of human D1 dopamine receptor. P21728. HEK293 TREx D1 cells, calcium flux, dopamine EC20 potentiation. potentiation, % at 10 µM. actives 0.036% (n = 360,000); in the data active means potentiation above about 30%
Each line names hits and unclear results; the compound was inactive in the other large screens; ! = not active in a repeat.

COc1ccc(-c2c3c(=O)n(C)c(=O)n(C)c3c3c(-c4ccccc4)nc4ccccc4n23)cc1	none (no result: DRD3 antagonist)
CCOc1ccccc1-c1nc(-c2ccc(NC(=O)c3ccc(Br)o3)cc2)no1	D3 ag 57.2
COc1ccc(NC(=O)c2cnc[nH]2)cc1	none (no result: DRD3 antagonist)
COc1ccc(OCC(=O)Nc2cc(-c3nn(C)c(=O)c4ccccc34)ccc2OC)cc1	DRD3 antagonist -62
Clc1nc(-c2n[nH]nc2Cl)n[nH]1	D1 antag -31
COc1ccc(-c2cc3ccc(O)c(CN4CCC(C)CC4)c3oc2=O)cc1	none (no result: DRD3 antagonist)
CC(C)CCNS(=O)(=O)c1ccc(N2CCCCS2(=O)=O)cc1	none (no result: DRD3 antagonist)
Cc1ccc(C)c(NC(=O)C2CCN(c3cc(C)nc4c(-c5ccc(Cl)cc5)c(C)nn34)CC2)c1	none (no result: DRD3 antagonist)
Cc1ccc(Nc2nnc(-c3ccc(C)c(S(=O)(=O)N4CCOCC4)c3)c3ccccc23)cc1	none (no result: DRD3 antagonist)
O=C(CCc1nc2cccnc2n1Cc1cccs1)Nc1cccc(Cl)c1	none (no result: DRD3 antagonist)
CN(C(=O)COc1ccc(C(C)(C)C)cc1)C1CCS(=O)(=O)C1 (stereo unspecified)	DRD3 antagonist -64
CCc1nnc(SCC(=O)Nc2cccc(C(F)(F)F)c2)c2cc3oc(C)cc3n12	none (no result: DRD3 antagonist)
COc1cc(/C=N/NC(=O)CC2(C)OCCO2)cc(Br)c1O	none
Brc1cccc(CNCCCN2CCOCC2)c1	DRD3 antagonist inconclusive
CCOC(=O)N1CCN(S(=O)(=O)c2ccc(C(=O)Nc3nnc(CSC)o3)cc2)CC1	none
COc1ccc(/C=C/c2nc(C#N)c(N3CCCCC3)o2)cc1OC	none (no result: DRD3 antagonist)
CCc1nnc(SCc2cc(C)ccc2C)c2cc3sc(C)cc3n12	none (no result: DRD3 antagonist)
Cc1nn(C)c(C)c1CCNC(=O)Nc1cccc(Cl)c1C	none (no result: DRD3 antagonist)
COCCCNC(=O)COc1ccc(Br)cc1Cl	D1 antag -34.0
CCN(CC)CCC=C(c1cccs1)c1cccs1	DRD3 antagonist -54 (no result: D1 antag, D1 agonist, D1 potentiator)
COc1ccc(NC(=O)c2cc(C3CCCCN3C(=O)C3CC3)on2)c(C)c1 (stereo unspecified)	DRD3 antagonist -111 (no result: D1 antag, D1 agonist, D1 potentiator)
CN(C)c1ccc(N=Nc2ccc(S(N)(=O)=O)cc2)cc1	none
CCOc1ccc(NC(=O)C2CCCN(S(=O)(=O)c3cccc4nonc34)C2)cc1 (stereo unspecified)	none (no result: DRD3 antagonist)
Cc1ccccc1OCCSc1nc2ccc(NC(=O)c3cccs3)cc2s1	none (no result: DRD3 antagonist)
CC(NC(=O)Nc1ccc(Cl)c(Cl)c1)C(c1ccccc1)N1CCOCC1 (stereo unspecified)	D1 agonist 158
CC1CCN(S(=O)(=O)c2ccc3c(c2)N(C)C(=O)CC(=O)N3C)CC1	D1 antag -37!
Cc1cc(-c2nnc(SCC(=O)Nc3ccccc3C(F)(F)F)o2)c(C)n1-c1ccccc1	D1 agonist 52
Clc1ccc(-c2csc(=Nc3cccnc3)n2CCCn2ccnc2)cc1Cl	none
O=C1c2cccc3c(N4CCCCC4)ccc(c23)C(=O)N1c1ccccc1O	D1 agonist 204
COc1ccccc1CN(Cc1ccco1)c1cnc(S(C)(=O)=O)nc1C(=O)Nc1ccccc1Cl	none (no result: DRD3 antagonist)
CCSc1nnc2c(n1)OC(c1ccc(OC)c(OC)c1)N(C(C)=O)c1ccccc1-2 (stereo unspecified)	D1 antag -30 (no result: DRD3 antagonist)
Cc1cc[n+](C(C)C(=O)c2ccc(Cl)cc2)cc1 (stereo unspecified)	DRD3 antagonist inconclusive
Cc1cccc(/C=C\c2nc3ccccc3c(=O)[nH]2)c1	none
COc1ccc(CCNC(=O)C(=O)NCC2OCCN2S(=O)(=O)c2ccc3c(c2)OCCO3)cc1 (stereo unspecified)	none
COc1ccc(-c2nn(-c3ccccc3)cc2C(=O)NC(=S)N2CCOCC2)cc1OC	D1 antag -38.6
COc1ccc(Nc2c3c(nc4ccc(NC(=O)c5cc(Cl)ccc5OC)cc24)CCCC3)cc1OC	none (no result: DRD3 antagonist)
COCCNC(=O)C1CCCN(C(=O)Cc2ccc(F)cc2)CC1 (stereo unspecified)	none (no result: D1 antag, D1 agonist, D1 potentiator)
FC(F)(F)c1cccc(NC(=S)NNC(=S)Nc2ccc(Cl)cc2)c1	none (no result: D3 ag, DRD3 antagonist)
CCCOc1ccc(OCCOCCNCc2ccccc2)cc1	none
CCOc1ccc(NC(=O)CSc2nnc(Cn3cnc([N+](=O)[O-])n3)n2C)cc1	none
COc1ccc2cc(C(=O)N/N=C/c3sc4ccccc4c3O)ccc2c1	DRD3 antagonist inconclusive, D1 agonist 108.3
CCNC(=O)C1CCCN(Cc2cc(C(F)(F)F)ccc2Cl)CC1 (stereo unspecified)	DRD3 antagonist -76 (no result: D1 antag, D1 agonist, D1 potentiator)
CCOC(=O)CSc1nc(-c2ccc(F)cc2)cc(C(F)(F)F)c1C#N	none (no result: DRD3 antagonist)
O=C(CSC1=Nc2ccccc2N=C(c2ccc(F)cc2)C1)Nc1cccc(C(F)(F)F)c1	none (no result: DRD3 antagonist)
COc1ccc(-c2nn(C)c3sc(C(=O)N4CCOCC4)cc23)cc1OC	D1 antag -60.3
Cc1ccc(-n2c(=O)c3c(c4cc(C)ccc4n3C)n(CC(=O)NCc3ccccc3)c2=O)cc1	none (no result: DRD3 antagonist)
CCCOc1ccc(CNC(=O)C2CCN(c3nc4ccccc4nc3C(F)(F)F)CC2)cc1	none (no result: DRD3 antagonist)
Cc1ccc(-n2ncc3c(Nc4cccc(C)c4C)ncnc32)cc1	D1 antag -32 (no result: DRD3 antagonist)
Cc1cc(C)c(NC(=O)C(C)n2nc(-c3ccc(C)c(C)c3)ccc2=O)c(C)c1 (stereo unspecified)	none (no result: DRD3 antagonist)
Cc1ccc(NC(=S)NNc2ncc(C(F)(F)F)cc2Cl)cc1	DRD3 antagonist -68.4
CC1(C)CC(=O)C2=C(C1)Nc1cc(Cl)ccc1S2	D3 ag 31
CCc1ccc(NC(=O)CCn2c(-c3ccc(OC)cc3)cc(C(C)=O)c2C)cc1	none (no result: DRD3 antagonist)
CSc1ccc(N2CCN(CCCNC(=O)Nc3ccccc3F)CC2)cc1	D3 ag 30.8, DRD3 antagonist inconclusive, D1 agonist 75.1
N#C/C(=C\c1ccc(OCC(N)=O)cc1)C(=O)NC1CC1	D1 antag -36
Cc1cc(C)n(-c2nc(C)c(C)c(=O)n2CC(=O)Nc2ccc(Cl)c(Cl)c2)n1	none (no result: DRD3 antagonist, D1 antag)
O=C(O)CCN1CCOCC1	D1 antag -67
c1cncc(-c2nc(NCc3cccs3)c3ccccc3n2)c1	none
COc1ccc(N2CCN(CC(O)COc3ccc(F)cc3)CC2)cc1 (stereo unspecified)	DRD3 antagonist -66.4, D1 antag -65.6
O=C(NC[C@@H]1CCCO1)c1cccc2c1C(=O)c1ccc(N3CCOCC3)cc1S2(=O)=O	none (no result: D1 antag, D1 agonist, D1 potentiator)
COc1ccc(CCNC(=O)c2cc(=O)c3cc(C)c(C)cc3o2)cc1OC	none (no result: DRD3 antagonist)
CC1CCN(c2ccc3c(c2)S(=O)(=O)c2cccc(C(=O)NC[C@@H]4CCCO4)c2C3=O)CC1	D3 ag 31 (no result: D1 antag, D1 agonist, D1 potentiator)
CCN(CC)CCNC(=O)c1ccc(NC(=O)c2ccc(Cl)c(S(=O)(=O)N3CCCCCC3)c2)cc1	DRD3 antagonist inconclusive, D1 antag -46.8
